These results are taken from PubChem BioAssay AID1239 (SRMLSC, 2008).

Each structure is given as a SMILES string. Hit rate of the full screen: of about 190,000 compounds, about 3,100 (1.6%) were called active. Cut-off read from the data, not from the text of the source: active = fold change above about 3.3; inconclusive = no clear call, values can overlap the other calls; inactive = below that. What follows is part of a selection rich in actives, with near analogues and random picks from the rest.

The nature of this experiment: NF-kB upregulation, human neuronal cells – cell-based, HTS, primary screen (AID 1239). Particulars: NF-kB reporter expression, at 12.5 µM, hits give high values.
As for `COCCOC(=O)C1=C(C)NC(=O)CC1c1cc2c(cc1Br)OCO2` (stereo unspecified), the fold change was 0.99 (inactive).
On to `C/C(=N\Nc1ncc(Cl)cc1Cl)c1cccs1`, for which the fold change was 4.91 (active).
In the case of `CN(C)CCCN1C(=O)CSC1c1ccc([N+](=O)[O-])cc1` (stereo unspecified), the fold change was 1.03 (inactive).
Take `O=C(c1cnn2ccccc12)N1CCc2ccccc21`: the fold change was 3.74 (active).
For `c1cnc(Nc2nc(-c3ccc4ccccc4c3)cs2)nc1` the value was 2.23 (inactive).
As for `O=C(Oc1cccc(NC2=NS(=O)(=O)c3ccccc32)c1)c1ccncc1`, the fold change was 1.14 (inactive).
For `O=C(Nc1ccccc1)Nc1nc2ccccc2s1` the value was 8.18 (active).
For `c1ccc2[nH]c(-c3nc4ccccc4[nH]3)nc2c1` the value was 2.17 (inactive).
For `C/[N+]([O-])=C\c1ccc([N+](=O)[O-])o1`, the fold change was 0.83 (inactive).
As to `N#C/C(=C\c1ccc(-c2cccc([N+](=O)[O-])c2)o1)C(=O)NCCN1CCOCC1`, the fold change is 1.14 (inactive).
For `COc1cccc(/C=C/c2ccc3ccccc3n2)c1OC(C)=O` the value was 3.13 (inactive); for `NS(=O)(=O)c1cc(C(=O)NCCOc2ccccc2)c(Cl)cc1Cl`, 0.66 (inactive); for `NS(=O)(=O)c1ccc(NC(=O)COC(=O)c2ccc(Cl)nc2)cc1`, 0.87 (inactive).
`Cc1cc(NC(=O)Nc2ccccc2[N+](=O)[O-])no1`: the fold change is 1.12 (inactive).
For the molecule `O=C1Nc2ccccc2C12Nc1ccccc1S2` (stereo unspecified), the fold change is 1.44 (inactive).
For `O=C(/C=C/c1ccc(Cl)cc1)Nc1ccc(Br)cn1` the value was 1.07 (inactive); for `CC(C)(C)OC(=O)N/N=C/c1cn(-c2ccccc2)nc1-c1cccnc1`, 0.46 (inactive); for `COc1ccc(-n2nc3c(c2NC(=O)c2ccc(N4C(=O)CCC4=O)cc2)CSC3)cc1`, 1.2 (inactive).
As for `Cc1ccc(Cc2nc(-c3cccc(C)c3)no2)cc1`, the fold change was 1.99 (inactive).
For `Cc1ccc2cc3cc(C(=O)N4CCCCCC4)oc3nc2c1`, the fold change was 4.26 (active).
For `CCN(CC)C(=O)C(=O)c1cn(CC(=O)NCc2ccc3c(c2)OCO3)c2ccccc12`, the fold change is 1.39 (inactive).
As to `O=C(C1CCN(C2CCN(Cc3cccc4c3OCO4)CC2)CC1)N1CCOCC1`, the fold change was 1.05 (inactive).
With `O=C(CSc1ccsc1[N+](=O)[O-])N1CCCCC1`, the fold change is 1.39 (inactive).
`COc1ccc2[nH]c(=O)c(-c3noc(-c4ccc(F)cc4)n3)cc2c1`: the fold change was 1.09 (inactive).
The figure for `O=C(NCCc1ccccc1)c1ccc(OCCOc2ccccc2)cc1` is 1.27 (inactive); for `CCn1nc(C)c(CN2CCN(Cc3ccc(OC)c(C)c3C)C(CCO)C2)c1C` (stereo unspecified) it is 1.19 (inactive); for `CCOC(=O)/C(C#N)=C/c1ccc(N2CCCCC2)cc1` it is 3.43 (active).
The figure for `O=C(COc1ccc(Cl)cc1)NCc1nnc(SCC(=O)NCC2CCCO2)o1` (stereo unspecified) is 1.01 (inactive); for `COc1ccc(C2COC(=O)C2=N)c(NC(=O)c2ccccc2)c1` (stereo unspecified) it is 1.02 (inactive).
The figure for `COc1ccc(N2CCN(c3ccc([N+](=O)[O-])cc3Cl)CC2)cc1` is 0.93 (inactive).
Take `O=C(/C=C/c1ccc(N2CCOCC2)cc1)c1ccccc1`: the fold change was 4.09 (active).
The figure for `CC(C)Cn1c(N)c(C(=O)COC(=O)CN2C(=O)C3CC=CCC3C2=O)c(=O)n(C)c1=O` (stereo unspecified) is 0.78 (inactive).
For `O=C(Nc1ccc2c(c1)OCCO2)c1ccc(Cl)c(S(=O)(=O)N2CCCCC2)c1` the value was 0.9 (inactive); for `COc1cccc(OCCCN2CCCCCC2)c1`, 1.08 (inactive).
With `COc1ccc(CN2CCN(Cc3cn(C)nc3-c3ccccc3)CC2CCO)c(C)c1C` (stereo unspecified), the fold change was 1.01 (inactive).
Take `N/C(=N\OC(=O)Cc1ccc([N+](=O)[O-])cc1)c1ccccn1`: the fold change was 1.74 (inactive).
For `O=C(Nc1ccc2oc(-c3ccccc3F)nc2c1)c1ccco1`, the fold change is 5.05 (active).
With `COc1ccc(-n2c(C)cc(C(=O)CSc3nnc(-c4cccs4)o3)c2C)cc1`, the fold change was 0.93 (inactive).
The figure for `CN(C)c1ccnc2sc(C(=O)c3ccccc3)c(N)c12` is 3.79 (active).
With `O=C(Nc1ccn(Cc2ccc(F)cc2)n1)c1ccncc1`, the fold change was 1.08 (inactive).
On to `CCCC(=O)Nc1ccc(C(=O)N/N=C/c2ccc[nH]2)cc1`, for which the fold change is 6.81 (active).
As for `Cn1c(=O)n(C)c2cc(C(=O)Nc3ccc4c(c3)OCO4)ccc21`, the fold change is 1.54 (inactive).
For the molecule `O=C(O)c1ccccc1-c1ccccc1C(=O)NCc1cccnc1`, the fold change was 1.16 (inactive).
The figure for `CN1CCCC(OC(=O)COc2ccc(Br)cc2)C1` (stereo unspecified) is 1.11 (inactive); for `COc1cc(/C=N/NC(=O)c2cc(C)n(-c3ccc(F)cc3)c2C)cc(OC)c1O` it is 1.02 (inactive); for `Cc1nc(-c2ccc(Cl)cc2)sc1C(=O)CBr` it is 1.42 (inactive).
For `COc1ccc2nc(Nc3nc(-c4cc5ccccc5oc4=O)cs3)sc2c1` the value was 1.2 (inactive); for `O=C(O)c1ccc2c(c1)C(=O)N(c1ccc(/C=C/C(=O)c3ccccc3)cc1)C2=O`, 1.2 (inactive); for `CC(C)c1ccc(NC(=O)NC2CCCCC2)cc1`, 5.47 (active).
Regarding `COc1ccc(N2C(=O)C(Cc3ccccc3)NC2=S)cc1` (stereo unspecified), the fold change is 1.19 (inactive).
For the molecule `COc1ccc(-c2csc(Cc3nc(O)cs3)n2)cc1`, the fold change is 3.76 (active).
For `COc1cc(CNCCN(C)C)ccc1OCc1c(F)cccc1Cl` the value was 1.11 (inactive); for `C=CCn1nc(-c2ccccc2)c2c(C)onc2c1=O`, 1.1 (inactive); for `Cn1cnc(C(F)(F)F)c1-c1ccc([N+](=O)[O-])cc1`, 1.2 (inactive).
For `O=C(N/N=C/c1cc2c(cc1Br)OCO2)C1COc2ccccc2O1` (stereo unspecified) the value was 1.55 (inactive); for `CCOC(=O)CCNC(=O)N1CCCC(C(=O)c2ccccc2SC)C1` (stereo unspecified), 1 (inactive).
For `COC(=O)c1sc(NC(=O)c2csc3c2CCCC3)nc1C` the value was 4.92 (active); for `N#CCC(=O)N/N=C/c1ccc(SCC(=O)Nc2ccccc2)o1`, 1.28 (inactive); for `COc1cc(NC(=O)c2cccs2)ccc1NC(=O)c1ccccc1Cl`, 0.87 (inactive).
On to `CC(C)C(=O)Nc1c(C(=O)c2ccc(F)cc2)oc2ccccc12`, for which the fold change is 0.89 (inactive).
The figure for `Cc1ccnc(Nc2nc3ccccc3s2)n1` is 4.25 (active); for `COc1ccc(C(=O)Nc2ccc3c(c2)OCO3)cc1OC` it is 2.06 (inactive); for `COc1ccc(N(C)S(=O)(=O)c2cccc3nsnc23)cc1` it is 1.25 (inactive).
As to `Cc1cc(NS(=O)(=O)c2ccc(NC(=O)c3cccc(OC(F)F)c3)cc2)nc(C)n1`, the fold change was 1.45 (inactive).
For `COc1ccc(NC(C)=O)cc1NC(=O)CN1CCN(c2ccccn2)CC1` the value was 1.04 (inactive).
In the case of `CCCCCc1ccc(-c2ccc(OCC)cc2)nc1`, the fold change was 1.81 (inactive).
